Laboratory results: PubChem BioAssay (NCI)
“And” between values parts separate entries of the source, which are not always exact repeats. Identical values can stand only once. The panel holds about 83,000 compounds, 20% with a hit somewhere; the sample as a whole holds those more often.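 Interpretation: 100, growth as untreated; towards 0, rising growth inhibition; 0, no net growth; 0 to -100, cell death. Compounds scoring below 10 were considered active.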 The source made the active and inactive calls.

Experiments:
Test in all cases: NCI-60 one-dose screen, 48 h (100 = growth as untreated, 0 = no growth, -100 = all killed)
Settings in all cases: 10 µM unless noted
NCI/ADR-RES ovarian = tested on: NCI/ADR-RES ovarian
T-47D breast = tested on: T-47D breast
BT-549 breast = tested on: BT-549 breast
MDA-MB-435 melanoma = tested on: MDA-MB-435 melanoma
SW-620 colon = tested on: SW-620 colon
MCF7 breast = tested on: MCF7 breast
HCT-116 colon = tested on: HCT-116 colon
HCC-2998 colon = tested on: HCC-2998 colon
KM12 colon = tested on: KM12 colon

| SMILES | growth (NCI/ADR-RES ovarian) | growth (T-47D breast) | growth (BT-549 breast) | growth (MDA-MB-435 melanoma) | growth (SW-620 colon) | growth (MCF7 breast) | growth (HCT-116 colon) | growth (HCC-2998 colon) | growth (KM12 colon) |
| --- | --- | --- | --- | --- | --- | --- | --- | --- | --- |
| O=C(NCCCN1CC1)Nc1cccc2ccccc12 | 101% (inactive) | 86.4% (inactive) | 90.3% (inactive) and 105% (inactive) | 108% (inactive) and 88% (inactive) | 99% (inactive) and 89.6% (inactive) | 82% (inactive) and 77.9% (inactive) | 98.1% (inactive) and 94.2% (inactive) | 97.9% (inactive) and 93.4% (inactive) | 103% (inactive) and 102% (inactive) |
| CCOC(=O)c1ccccc1C(=O)OCC | 102% (inactive) | 100% (inactive) | 95.6% (inactive) | 91.5% (inactive) | 102% (inactive) | 97.8% (inactive) | 100% (inactive) | 110% (inactive) | 104% (inactive) |
| O=C(O)c1ccc(=O)[nH]c1 | 88.9% (inactive) and 102% (inactive) | 88.8% (inactive) and 89.6% (inactive) | 89.7% (inactive) | 106% (inactive) and 103% (inactive) | 105% (inactive) and 107% (inactive) | 126% (inactive) and 93.4% (inactive) | 103% (inactive) and 93.7% (inactive) | -49% (active) and 101% (inactive) | 103% (inactive) and 105% (inactive) |
| CC[C@H](C)[C@H](NC(=O)[C@H]1CCCCN1C)C(=O)N(C)[C@H](C(=O)NC12CC(C(=O)N[C@@H](Cc3ccccc3)C[C@H](C)C(=O)OC)(C1)C2)C(C)C | 103% (inactive) | 85.7% (inactive) | 101% (inactive) | 108% (inactive) | 107% (inactive) | 96.4% (inactive) | 99.5% (inactive) | 109% (inactive) | 104% (inactive) |
| O=[P+](O)c1cccnc1 | 102% (inactive) | 88.2% (inactive) | 116% (inactive) | 107% (inactive) | 107% (inactive) | 102% (inactive) | 102% (inactive) | 115% (inactive) | 101% (inactive) |
| CC[PH+](CC)CC.O=COC1OC([S-])C(OC=O)C(OC=O)C1OC=O.[Au+] (stereo not given) | 18.7% (inactive) | -82.7% (active) | -80.8% (active) | -72.2% (active) | -76.3% (active) | -69.2% (active) | -50.3% (active) | -90% (active) | -78.9% (active) |
| Nc1ccc(S(=O)(=O)F)cc1 | 107% (inactive) | 96.4% (inactive) | 104% (inactive) | 102% (inactive) | 105% (inactive) | 106% (inactive) | 100% (inactive) | 103% (inactive) | 100% (inactive) |
| C=CCOC(=O)C(Br)CC (stereo not given) | 107% (inactive) | 95.8% (inactive) | 111% (inactive) | 109% (inactive) | 104% (inactive) | 103% (inactive) | 104% (inactive) | 101% (inactive) | 112% (inactive) |
| N#CC(C#N)=Cc1cccc(F)c1 | 107% (inactive) | 105% (inactive) | 111% (inactive) | 107% (inactive) | 109% (inactive) | 101% (inactive) | 108% (inactive) | 110% (inactive) | 108% (inactive) |
| C/C(=C\c1ccn(-c2ccc(N)c(C(F)(F)F)c2)n1)[C@@H]1C[C@@H]2O[C@]2(C)CCC[C@H](C)[C@H](O)[C@@H](C)C(=O)C(C)(C)[C@@H](O)CC(=O)O1 | 0.324% (active) | 47.6% (inactive) | 28.2% (inactive) | -26.8% (active) | 44.5% (inactive) | 17% (inactive) | 9.04% (active) | 0.272% (active) | 20.6% (inactive) |
| N#CC(N)c1ccccc1 (stereo not given) | 108% (inactive) | 114% (inactive) | 96.3% (inactive) | 98.3% (inactive) | 103% (inactive) | 111% (inactive) | 96.4% (inactive) | 113% (inactive) | 103% (inactive) |
| COc1cc(-c2ccc(N)c(OC)c2)ccc1N | 105% (inactive) | 96.4% (inactive) | 95.6% (inactive) | 107% (inactive) | 100% (inactive) | 99.8% (inactive) | 112% (inactive) | 124% (inactive) | 101% (inactive) |
| COc1cc(C2C3=C(CCCC3=O)N(CCO)c3cc4c(cc32)CCC4)cc(OC)c1OC (stereo not given) | 87.8% (inactive) | 38.2% (inactive) | 109% (inactive) | 100% (inactive) | 103% (inactive) | 23% (inactive) | 68.6% (inactive) | 78.9% (inactive) | 90.5% (inactive) |
| O=C(CBr)OCCOC(=O)CBr | 99.9% (inactive) | 79.5% (inactive) | 65.4% (inactive) | 91.6% (inactive) | 58.1% (inactive) | 68.5% (inactive) | 69.2% (inactive) | 110% (inactive) | 99.5% (inactive) |
| O=NN(c1ccccc1)c1ccccc1 | 100% (inactive) | 107% (inactive) | 122% (inactive) | 105% (inactive) | 102% (inactive) | 99.8% (inactive) | 95.4% (inactive) | 101% (inactive) | 102% (inactive) |
| CC1(C)C=Cc2c(ccc3c2[N+]([O-])=C2C3=C[C@@]34NC(=O)[C@]5(CCCN5C3=O)C[C@@H]4C2(C)C)O1 | 54.6% (inactive) | 53.2% (inactive) | 39.8% (inactive) | 47.3% (inactive) | 12.9% (inactive) | 17.9% (inactive) | 17.4% (inactive) | 78.1% (inactive) | 47.5% (inactive) |
| Cc1cc[c-]cc1.Fc1c[c-]c(-c2ccccn2)c(F)c1.N#CCC[PH+](CCC#N)c1ccccc1.[Pt+2] | 55.3% (inactive) | 29.1% (inactive) | 55.7% (inactive) | 30.9% (inactive) | 6.78% (active) | 20.8% (inactive) | 19.1% (inactive) | 82.4% (inactive) | 74.1% (inactive) |
| Cc1cc(N(CCCl)CCCl)ccc1C=Nc1ccc(-c2csc(-c3ccccc3)n2)cc1 | 82.4% (inactive) | 57.8% (inactive) | 67.2% (inactive) | 95.2% (inactive) | 83.1% (inactive) | 48% (inactive) | 89.8% (inactive) | 94.2% (inactive) | 89.5% (inactive) |
| COC(=O)C12C3C4C1C1C2C3C41NC(=O)c1csc([C@@H](C[C@H](C(C)C)N(C)C(=O)[C@@H](NC(=O)[C@H]2CCCCN2C)C2CC2)OC(C)=O)n1 (stereo not given in full) | 40.7% (inactive) | 61.4% (inactive) | -17.2% (active) | -29.7% (active) | 26.1% (inactive) | 18.8% (inactive) | 2.94% (active) | 28.4% (inactive) | 5.25% (active) |
| C[Se]/C=C1/C(=O)N(c2c(Cl)cccc2Cl)c2ccccc21 | 9.06% (active) | 65.8% (inactive) | -35.6% (active) | -30.3% (active) | 19.3% (inactive) | 17.3% (inactive) | 11.4% (inactive) | 77.2% (inactive) | 72% (inactive) |
| C=C1C(=O)OC2CC3(C)OC3C3OC3C3=CC(OC3=O)C12 (stereo not given) | 35.9% (inactive) and 103% (inactive) | 5.88% (active) and 16.2% (inactive) | 98.2% (inactive) | 98.3% (inactive) and 98.4% (inactive) | 3.21% (active) and 7.75% (active) | 84.4% (inactive) and 78.6% (inactive) | 2.43% (active) and 17.7% (inactive) | 103% (inactive) | 104% (inactive) and 103% (inactive) |
| Cc1cc(NC(=O)NCCCOc2ccc(N3C(N)=NC(N)=NC3(C)C)cc2Cl)ccc1S(=O)(=O)F | 100% (inactive) | 51.1% (inactive) | 59.9% (inactive) | 27.7% (inactive) | 18.5% (inactive) | 25.5% (inactive) | 17.8% (inactive) | 7.8% (active) | 20.9% (inactive) |
| O=C1CN2CCC1CC2 | 113% (inactive) | 91.1% (inactive) | 94.5% (inactive) | 102% (inactive) | 106% (inactive) | 103% (inactive) | 100% (inactive) | 124% (inactive) | 102% (inactive) |
| CCN(CC)CCn1c(=O)n(C)c2ccccc21 | 101% (inactive) | 109% (inactive) | 124% (inactive) | 105% (inactive) | 105% (inactive) | 102% (inactive) | 111% (inactive) | 101% (inactive) | 99.8% (inactive) |
| O=P1(N(CCCl)CCCl)NCCCO1 (stereo not given) | 108% (inactive) | 113% (inactive) | 106% (inactive) | 107% (inactive) | 102% (inactive) | 96.8% (inactive) | 104% (inactive) | 100% (inactive) | 111% (inactive) |
